Laboratory results from PubChem BioAssay AID2314 (National Center for Advancing Translational Sciences (NCATS), 2010).
About 37,000 (12%) of roughly 300,000 compounds were called active. This is one part of a sample in which actives are shown more often than they occur. A number with no mark means an inactive call. Rule as the data show it: active = max response mostly above about 13% (no sharp cut-off); inactive = mostly below about 14%.

experiment: Cycloheximide Counterscreen for Small Molecule Inhibitors of Shiga Toxin; details: cell reporter, cycloheximide protein synthesis inhibition counterscreen; stronger effect = higher value; also: read at 38.3 µM for the half of the compounds with a filed dose; 0% is about no effect

In order of falling max response:
1. O=C1CCN(C(=S)NCCc2ccccc2)CC1  16%
2. COc1cc(/C=N/NC(=S)Nc2cccnc2)cc(OC)c1O  14%
3. O=S(=O)(c1cccc(-c2cn3ccccc3n2)c1)N1CCCC1  13.9%
4. c1ccc(-c2nnc(SCc3nc4ccccc4[nH]3)o2)cc1  10.9%
5. COc1ccc(/C=C/C(=O)Nc2ccc(C)cc2)cc1S(=O)(=O)N1CCOCC1  10.5%
6. S=C(NCCCc1ccccc1)Nc1ccc(Br)cc1  9.21%
7. CCOc1ccc2c(=O)c(-c3ccc4c(c3)OCCCO4)c(C)oc2c1  7.6%
8. COc1ccc(/C=C/C(=O)N2CCCC2)cc1OC  5.12%
9. COc1ccc(OC)c(/C=C/C(=O)OCC(=O)Nc2ccc3c(c2)OCCO3)c1  4.24%
10. O=C(NCCCN1CCCCC1)C1CC(=O)N(CCc2ccccc2)C1 (stereo unspecified)  3.29%
11. COc1ccc(-n2c(C)cc(C(=O)CN3C(=O)NC4(CCc5ccccc54)C3=O)c2C)cc1 (stereo unspecified)  3.03%
12. CC(=O)c1ccccc1OCc1ccc(C(=O)c2ccccc2)cc1  2.75%
13. COc1cccc(C(=O)Nc2cccnc2)c1OC  2.63%
14. S=C(NCCc1ccccc1)NCc1ccccc1Cl  2.05%
15. Oc1c(Br)cc(/C=N/NC(=S)NCC2CCCO2)cc1Br (stereo unspecified)  1.44%
16. CCSc1nc2sc3c(c2c(=O)[nH]1)CC(C)(C)OC3  0.89%
17. N#Cc1c(-c2ccccc2)c(-c2ccccc2)n[nH]c1=O  0.547%
18. CC1CCCCN1C(=S)NCc1ccccc1 (stereo unspecified)  0.333%
19. O=S(=O)(c1cccc(-c2nnc3n2CCCCC3)c1)N1CCOCC1  -0.622%
20. CCN(CC)CCCN=C(N)N  -0.653%
21. O=C(CS(=O)(=O)Cc1ccccc1)NCC1CCCO1 (stereo unspecified)  -0.705%
22. Cc1ccc(S(=O)(=O)c2c[nH]c3ccc(Cl)cc3c2=O)cc1  -0.873%
23. CCC(=O)N1CCN(c2ccccc2NC(=O)COc2cccc(C)c2C)CC1  -0.942%
24. Cc1ccc2c(c1)N(CC(=O)NCC1CCCO1)C(=O)CO2 (stereo unspecified)  -1.04%
25. O=C1C(=O)N(CC2COc3ccccc3O2)c2ccccc21 (stereo unspecified)  -1.34%
26. Cc1nc2ccccc2c(=O)n1NC(=O)c1ccccc1  -1.37%
27. Cc1cccc(N2CCN(C(=O)CCS(=O)(=O)c3ccc4c(c3)NC(=O)C(C)S4)CC2)c1C (stereo unspecified)  -1.44%
28. COc1cccc(CNc2nc(C(F)(F)F)nc3ccccc23)c1  -1.53%
29. CC(NC(=O)CCCC1CCCCC1)c1ccc(S(N)(=O)=O)cc1 (stereo unspecified)  -1.75%
30. Cc1nnc(OCC(=O)NCCC2=CCCCC2)c2ccccc12  -1.88%
31. COc1ccc(CN(C)Cc2nc3cc(OC)c(OC)cc3c(=O)[nH]2)c(OC)c1  -2.17%
32. COc1ccc(C(=O)NC2CCN(C(=S)NCCc3ccccc3)CC2)cc1  -2.31%
33. O=C(Cc1cccc2ccccc12)NCCC1=CCCCC1  -2.35%
34. COc1ccc(NS(=O)(=O)c2cc(NC(=O)/C=C/c3cc(OC)c(OC)c(OC)c3)ccc2N2CCCCC2)cc1  -2.53%
35. COc1cccc(CNC(=O)CN(C)S(=O)(=O)c2ccc3c(c2)c(=O)n(C)c(=O)n3C)c1  -2.54%
36. O=c1[nH]nc(CSCc2ccccc2Cl)[nH]1  -2.59%
37. COc1cccc(CNS(=O)(=O)c2cc3c(cc2C)n(C)c(=O)c(=O)n3C)c1  -2.63%
38. COc1ccc(CN(Cc2ccco2)S(=O)(=O)c2ccc(S(=O)(=O)N3CCCC3)cc2)cc1  -2.84%
39. COc1ccc(OC(C)C(=O)NCCc2nc3ccccc3[nH]2)cc1 (stereo unspecified)  -2.98%
40. CCCCCCCN=C(C)c1ccccc1O  -3.52%
41. CCCc1ccc(-c2c(C)sc(NC(=O)c3ccnn3C)c2C#N)cc1  -3.68%
42. CCc1ccc(-c2cc(C)no2)cc1S(=O)(=O)NCCc1ccc(S(N)(=O)=O)cc1  -3.78%
43. CCOc1ccccc1Nc1ccc(C(=O)O)cc1[N+](=O)[O-]  -4.22%
44. O=C(/C=C\c1ccc2c(c1)OCO2)NC1(C(=O)Nc2ccc3c(c2)OCCO3)CCCCC1  -4.38%
45. CCc1cc2c(N3CCN(c4nnc(CC)s4)CC3)ncnc2s1  -4.57%
46. O=C(Nc1c2c(nn1-c1cccc(Cl)c1)CS(=O)(=O)C2)c1cccs1  -4.62%
47. N=C(N)SCc1cccc2ccccc12  -4.81%
48. COCCNC(=O)COc1ccc(N(C)S(=O)(=O)c2ccc3ccccc3c2)cc1  -5.19%
49. Oc1ccc(N2CCN(C(=S)NCc3ccccc3)CC2)cc1  -5.44%
50. CCNC(=O)CC1C(=O)N(c2ccc(OC)cc2)C(=S)N1CCc1ccncc1 (stereo unspecified)  -6.33%
51. O=C(CCc1n[nH]c(=O)[nH]c1=O)N/N=C/c1ccc(Br)o1  -9.24%
52. CCN(C(=O)CN1C(=O)/C(=C/c2ccc(F)cc2)SC1=S)C1CCS(=O)(=O)C1 (stereo unspecified)  -13.6%

With `COc1ccc(/C=C/C(=O)Nc2ccc3c(c2)OCCO3)cc1OC` the max response was 34.3% (active).
In the case of `COc1ccc(/C=C/C(=O)Nc2ccc(C34CC5CC(CC(O)(C5)C3)C4)cc2)cc1OC`, the max response is reported as 36.8% (active).
With `COc1cccc(/C=C/C(=O)Nc2ccc3c(c2)OCCO3)c1` the max response was 51.1% (active).
In the case of `COc1ccc(/C=C/C(=O)Nc2cccnc2)cc1OC`, the max response is reported as 19.5% (active).
For `Cc1cccn2cc(-c3cccc(S(=O)(=O)N4CCCCC4)c3)nc12`, the max response was 15.4% (active).
With `S=C(NCCC1=CCCCC1)Nc1ccccc1` the max response was 39.2% (active).
In the case of `Oc1ccccc1N1CCN(C(=S)NCc2ccccc2)CC1`, the max response is reported as 31.8% (active).
With `S=C(NCCc1ccccc1)Nc1ccccc1` the max response was 52.7% (active).
For `S=C(NCCc1ccccc1)NCC1CCCO1` (stereo unspecified), the max response was 29.4% (active).
In the case of `S=C(NCCc1ccccc1)N1CCCCC1`, the max response is reported as 60.3% (active).
With `c1ccc2c(CSCc3nc4ccccc4[nH]3)cccc2c1` the max response was 13.2% (active).
In the case of `Clc1ccccc1SCc1nc2ccccc2[nH]1`, the max response is reported as 52.8% (active).
In the case of `CCCCCCCCCCCCN=C(N)N`, the max response is reported as 13.5% (active).
With `COc1cccc(CNc2ncc(-c3ccccc3)n2C)c1` the max response was 23.9% (active).
